L3MBTL1 block: blocks human L3MBTL1. 230,000 tested, 0.66% active. Potency, µM (highest dose often 57.1 µM), for the others: at the top dose activity, negative = inhibition, actives largely listed as inhibitors. AlphaScreen L3MBTL1–H3K9me1 peptide binding. Q9Y468; also: % is scaled to controls: 0 for no effect and ±100 for the full control effect; nearly all actives have a fitted effect of over 60% in size
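First, the protein-peptide complex forms for 30 min at room temperature (L3MBTL1 50 nM, biotinylated H3K9me1 peptide 75 nM). Next, compounds are pin-transferred and incubated 30 min. Finally, AlphaScreen beads are added and read after 30 min.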
BAZ2B inh: inhibitors of human BAZ2B bromodomain; Q9UIF8; AlphaScreen BAZ2B-H3K14Ac peptide displacement; Potency, µM (titrated, usually from 114 µM), for inactives: at the top dose activity change, negative = inhibition, most hits filed as inhibitors; 360,000 tested, 4.4% active; also: % is scaled to controls: 0 for no effect and ±100 for the full control effect; nearly all actives have a fitted effect of over 60% in size
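Complex of BAZ2B and biotin-H3K14Ac (50 nM apiece) forms over 30 min at RT, then faces library compounds up to 110 uM for another 30 min; AlphaScreen beads added, 20 min dark incubation, luminescence read.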
Sfp inh: blocks B. subtilis Sfp PPTase activity | Q9F4F7 | Biochemical Sfp PPTase activity, qHTS | Potency, µM, for inactives: largest response in the series, negative = inhibition, most hits filed as inhibitors | 310,000 tested, 3.5% active | AID 1490;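 also: the enzyme is Sfp with the accession as filed and its product quenches rhodamine fluorescence; 0% = enzyme reaction without inhibitor and -100% = no enzyme wells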
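Compounds were incubated with enzyme (final 15 nM) for 15 min at room temperature before substrate addition started the reaction. Fluorescence at 525 nm excitation, 598 nm emission was recorded immediately and after 30 minutes.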
G9a inh: blocks human histone lysine methyltransferase G9a | G9a H3K9 monomethylation, AlphaScreen, 2 h | Potency, µM (titrated, usually from 102 µM), inactives show at the top dose activity, negative = inhibition, hits mostly inhibitors | 350,000 tested, 8.8% active | AID 504332; also: % is scaled to controls: 0 for no effect and ±100 for the full control effect; nearly all actives have a fitted effect of over 75% in size
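Compounds were preincubated with 20 nM G9a for 15 min, after which biotinylated H3K9 peptide (500 nM) and SAM (20 uM) started a 2 h room-temperature reaction. Monomethylated product was quantified by antibody-based AlphaScreen chemiluminescence.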
HP1b chromo inh: inhibitors of HP1-beta chromodomain binding to methylated histone tails | P83916 | AlphaScreen HP1-beta / biotin-H3K9me3 peptide binding | Potency, µM (titrated, usually from 114 µM), for inactives: top-dose activity change, negative = inhibition, most hits filed as inhibitors | 390,000 tested, 0.56% active | AID 540317; also: nearly all actives have a fitted effect of over 70% in size
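Compound inhibition of the preformed complex between 50 nM HP1-beta and 50 nM biotinylated H3K9me3 peptide was read by AlphaScreen. Buffer was PBS pH 7.4 with 0.01% Tween-20. Incubations ran 30 min at room temperature, with 10 ug/mL donor/acceptor beads.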
JMJD2A Tudor inh: JMJD2A Tudor domain (human) inhibition; AlphaScreen JMJD2A-Tudor / H3K4me3 peptide binding; Potency, µM (series often up to 114 µM), for inactives: at the top dose activity change, negative = inhibition, hits mostly inhibitors; 390,000 tested, 4.4% active; AID 504339; also: % is scaled to controls: 0 for no effect and ±100 for the full control effect; nearly all actives have a fitted effect of over 50% in size
Target sequence (O75164 whole entry, looked up, the tested form may be a part): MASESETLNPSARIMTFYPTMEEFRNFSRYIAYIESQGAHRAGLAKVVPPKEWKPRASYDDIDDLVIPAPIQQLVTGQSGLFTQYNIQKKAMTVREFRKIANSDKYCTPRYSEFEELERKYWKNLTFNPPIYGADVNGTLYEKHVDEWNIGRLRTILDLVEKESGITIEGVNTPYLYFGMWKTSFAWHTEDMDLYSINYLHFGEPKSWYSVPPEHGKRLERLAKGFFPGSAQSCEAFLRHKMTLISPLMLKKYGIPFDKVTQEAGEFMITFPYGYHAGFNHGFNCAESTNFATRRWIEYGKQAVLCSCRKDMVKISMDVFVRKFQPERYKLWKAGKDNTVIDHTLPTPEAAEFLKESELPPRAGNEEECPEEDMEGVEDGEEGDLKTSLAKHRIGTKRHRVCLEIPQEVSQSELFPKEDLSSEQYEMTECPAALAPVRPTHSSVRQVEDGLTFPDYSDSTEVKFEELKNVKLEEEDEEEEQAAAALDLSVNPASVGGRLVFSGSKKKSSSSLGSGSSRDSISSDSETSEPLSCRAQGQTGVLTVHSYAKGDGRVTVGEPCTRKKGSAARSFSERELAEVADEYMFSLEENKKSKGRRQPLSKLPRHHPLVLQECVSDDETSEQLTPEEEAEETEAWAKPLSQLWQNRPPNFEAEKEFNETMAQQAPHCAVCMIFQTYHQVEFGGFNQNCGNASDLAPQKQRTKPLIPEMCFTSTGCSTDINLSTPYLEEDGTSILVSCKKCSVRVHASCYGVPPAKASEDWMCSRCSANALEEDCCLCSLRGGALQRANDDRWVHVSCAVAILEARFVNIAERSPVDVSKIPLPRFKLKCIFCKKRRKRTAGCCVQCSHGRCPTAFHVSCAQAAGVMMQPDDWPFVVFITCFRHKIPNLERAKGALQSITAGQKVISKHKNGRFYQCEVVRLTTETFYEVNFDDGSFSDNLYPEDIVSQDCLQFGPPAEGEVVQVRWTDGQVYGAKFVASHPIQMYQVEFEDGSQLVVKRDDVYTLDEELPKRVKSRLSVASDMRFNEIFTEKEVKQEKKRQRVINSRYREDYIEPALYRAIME
* marks the source's active call; other numbers are inactive results; u = inconclusive; x = no result given; ! = a repeat was not active; [ ] = dose if it differs, or a comment. Shown are actives, neighbours in structure and some others; about 12% of the full set was active somewhere. Calls follow the shape of the dose curve; as a rule, active = well fitted curve in the direction sought with a large enough effect; inconclusive = small, poorly fitted or top-dose-only effect, or another doubt; inactive = no such curve, though single readings can be large; an effect the other way counts as inactive or inconclusive. Potency is read from the fitted curve at half-maximal effect.

SMILES	L3MBTL1 block	BAZ2B inh	Sfp inh	G9a inh	HP1b chromo inh	JMJD2A Tudor inh
c1ccc(CSc2nnc(Cc3ccccc3)o2)cc1	33.4%	56.4%	u	u	45.6%	79.4µM*
COc1ccc2nc(C)cc(NCCN3CCOCC3)c2c1	x	5.2%	9.9%	44.7µM*	-9.7%	-12.4%
CC(=O)c1cccc(NC(=O)c2nc3ccccc3n(C)c2=O)c1	x	-12.1%	x	-3.6%[59 µM]	21.3%	-15.8%
CCOc1ccc(C2C(=O)N(C3CCCCCC3)CC(=O)N2Cc2ccc(F)cc2)cc1OC (centres undefined)	x	-9.6%	x	-16.6%[59 µM]	18.6%	-19.6%
COc1ccc(CNC(=O)CN2C(=O)CCCc3ccccc32)cc1	x	-0.6%	x	-4.3%[59 µM]	38.0%	-6.9%
CC[n+]1c(C)sc2c(C)cc(C)cc21	6.6%	-1.3%	u	-45.7%[59 µM]	54.9%	-28.1%
O=c1cnc2cnc(Nc3ccccc3)nc2n1C[C@H]1CCCO1	x	x	10.1%	-8.2%[12.7 µM]	x	x
Cc1noc(C)c1C(=O)N1CCC2(CCCN(c3ccccc3)C2)CC1	x	x	11.2%	-1.0%[12.7 µM]	x	x
CCOC(=O)c1cc(C)n(CC2CCC(C(=O)Nc3ccc(C)cc3)CC2)c1C (centres undefined)	x	-24.6%	x	-1.1%[59 µM]	9.4%	-24.8%
CCCC[C@@H]1CNC(=S)N1CCC12CC3CC(CC(C3)C1)C2	4.7%	-13.0%	6.6%	13.1%[59 µM]	36.7%	-31.4%
CC(=O)Nc1ccc(NC(=O)Cn2cc3c(n2)CCCCC3)cc1	x	-34.9%	x	15.8µM*	37.7%	-16.8%
COc1ccc(NC(=O)C2=C(C)Nc3nc(SCc4ccccc4C)nn3C2c2cc(OC)c(O)c(OC)c2)cc1 (centres undefined)	x	79.4µM*	x	-25.8%[59 µM]	32.5%	-9.9%
Cc1cccc(NC(=O)Cn2c(=O)n(CCC(=O)N3CCc4ccccc4C3)c(=O)c3ccccc32)c1	x	-1.8%	x	-9.2%[59 µM]	1.4%	-23.5%
Cc1cc(O)c(Oc2cc(C)cc(O)c2O)c(O)c1	-1.7%	u	5.01µM*	0.891µM*	u	39.8µM*
Cc1ncc(N=Nc2ccccc2)c(-c2ccccc2)n1	u	14.1µM*	-1.1%	u	31.6µM*	39.8µM*
COc1cc(OC)cc(C(=O)Oc2c(CN3CCOCC3)cc(Cl)c3cccnc23)c1	25.1µM*	22.4µM*	-9.3%	-29.9%	26.2%	-29.9%
CC(C)(C)C(=O)Nc1nc2nc(-c3ccccc3)cc(=O)n2[nH]1	x	-3.5%	x	u	18.2%	-21.7%
Cc1ccc(CSc2nnc([C@@H]3CCCN3)o2)cc1	4.9%	-36.8%	6.9%	x	27.1%	20.0%
O=C(Cn1c(N2CCN(c3ccccc3)CC2)nc2ccccc21)c1ccccc1	0.4%	-10.6%	-2.8%	50.1µM*	14.1%	-4.5%
Oc1ccccc1/C=N/N1CCCCC1	-18.0%	x	0.1%	-30.6%	16.8%	-30.8%
COC(=O)c1ccc(C(=O)OC)c(-n2c(=O)c3ccccc3c3ccccc3c2=O)c1	0.0%	u	1.9%	28.2µM*	39.2%	-26.4%
CN1CCN(c2ccc(S(=O)(=O)N3CCCCC3)cc2NC(=O)COc2ccc([N+](=O)[O-])cc2)CC1	-8.9%	2.0%	x	u	-11.0%	-19.6%
CCN(CC)CCn1c(=S)[nH]c2ccc(Cl)cc2c1=O	-21.9%	-27.7%	-8.4%	31.6µM*	18.5%	-26.6%
CC(/C=N/N1CCN(c2ccc(C)cc2)CC1)=C\c1ccccc1	-13.3%	-10.1%	13.8%	2.1%[59 µM]	1.4%	-25.1%
COC(=O)c1scc(C#N)c1N/N=C(\C#N)S(=O)(=O)c1ccc(Cl)cc1	x	-37.3%	25.4%	44.7µM*	-9.1%	u
Cc1ccc(CNc2ccc(-c3nc(-c4ccncc4)no3)cc2[N+](=O)[O-])cc1	x	-12.6%	x	-8.6%[59 µM]	-9.3%	-34.1%
CCCCCCCCCCCCCCCCCC(=O)NCC(COP(=O)([O-])OCC[N+](C)(C)C)OCC (centres undefined)	x	x	x	13.4µM*	x	x

Screening data from PubChem.
